{"source": "PubChem BioAssay (EPA / NIEHS)", "note": "Records with an inconclusive call do not appear. Activity calls are given as the source filed them. The calls were made as follows: active = hit-call score of the fitted dose curve at least 0.9, where 1 is the maximum; inconclusive = response in the unintended direction; inactive = score below 0.9."}
{"assay": "CCTE_Harrill_HTTr_CellCount_MCF7: CCTE's Cell Proliferation Assessment for the High-Throughput Transcriptomics (HTTr) Platform, Harrill Lab (AID 2284012);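 also: cells exposed to compound for six hours; intended direction is loss of nuclei count meaning fewer cells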", "procedure,_shortened": "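MCF7 cells exposed 6 hours to an eight-point dilution series; Hoechst-stained nuclei counted by high-content imaging. Bidirectional curve fitting against DMSO baseline.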"}
{"smiles": "O=C(N[C@H](CO)[C@H](O)c1ccc([N+](=O)[O-])cc1)C(Cl)Cl", "outcome": "inactive"}
{"smiles": "OC[C@H]1O[C@@H]2O[C@H]3[C@H](O)[C@@H](O)[C@@H](O[C@H]4[C@H](O)[C@@H](O)[C@@H](O[C@H]5[C@H](O)[C@@H](O)[C@@H](O[C@H]6[C@H](O)[C@@H](O)[C@@H](O[C@H]7[C@H](O)[C@@H](O)[C@@H](O[C@H]1[C@H](O)[C@H]2O)O[C@@H]7CO)O[C@@H]6CO)O[C@@H]5CO)O[C@@H]4CO)O[C@@H]3CO", "outcome": "inactive"}
{"smiles": "CC(=O)c1ccccc1", "outcome": "inactive"}
{"smiles": "CC1(C)C(=O)N(Cl)C(=O)N1Cl", "outcome": "inactive"}
{"smiles": "CCN(CC)C(=S)SSC(=S)N(CC)CC", "outcome": "inactive"}
{"smiles": "Cc1nc(-c2ccccn2)ncc1C(=O)Nn1cc(C)c2cc(F)ccc21", "outcome": "inactive"}
{"smiles": "C[C@]12C=CC(=O)C=C1CC[C@H]1[C@@H]3C[C@@H](O)[C@](O)(C(=O)CO)[C@@]3(C)C[C@H](O)[C@@]12F", "outcome": "inactive"}
{"smiles": "C[C@@H](Oc1ccc(CNC(=O)c2cccnc2Oc2ccc3c(c2)OCO3)c(F)c1)C(=O)O", "outcome": "inactive"}
{"smiles": "CCCC(CCC)C(=O)O", "outcome": "inactive"}
{"smiles": "O=C(O)c1ccc2c(c1)nc(C(=O)NC1CCN(C3CC3)CC1)n2Cc1cc(-c2ccc(Cl)s2)on1", "outcome": "inactive"}
{"smiles": "Cn1cc[nH]c1=S", "outcome": "inactive"}
{"smiles": "NC(N)=O", "outcome": "inactive"}
{"smiles": "CCCCCCOC(=O)CC(CC(=O)OCCCCCC)(OC(=O)CCC)C(=O)OCCCCCC", "outcome": "inactive"}
{"smiles": "CCc1cccc(CC)c1N", "outcome": "inactive"}
{"smiles": "c1ccc2c(c1)-c1cccc3c1c-2cc1ccccc13", "outcome": "inactive"}
{"smiles": "CCCCN1C(=O)[C@@H]([C@H](O)C2CCCCC2)NC(=O)C12CCN(Cc1ccc(Oc3ccc(C(=O)O)cc3)cc1)CC2", "outcome": "inactive"}
{"smiles": "O=C(NO)C1(NS(=O)(=O)c2ccc(Oc3ccc(F)cc3)cc2)CCOCC1", "outcome": "inactive"}
{"smiles": "CCn1nc(C)c2c1C(=O)NCC(c1ccc(O)cc1)=N2", "outcome": "inactive"}
{"smiles": "OCCNCCO", "outcome": "inactive"}
{"smiles": "NC(=O)N1c2ccccc2C=Cc2ccccc21", "outcome": "inactive"}
{"smiles": "CCCCCCCCN(C)C", "outcome": "inactive"}
{"smiles": "CCCCOC(=O)c1ccccc1", "outcome": "inactive"}
